CBX7 AlphaScr: CBX7 chromodomain binding inhibitors, primary screen, biochemical, AlphaScreen; AlphaScreen His6-CBX7 / biotin-H3K27me3 peptide binding; hits give low values; 1.1% of 66,000 active; normalised signal (fraction of DMSO) (no concentration beside the values); AID 1224903, 2016; in the data active means normalised signal below about 0.5
Target sequence (O95931 whole entry, looked up): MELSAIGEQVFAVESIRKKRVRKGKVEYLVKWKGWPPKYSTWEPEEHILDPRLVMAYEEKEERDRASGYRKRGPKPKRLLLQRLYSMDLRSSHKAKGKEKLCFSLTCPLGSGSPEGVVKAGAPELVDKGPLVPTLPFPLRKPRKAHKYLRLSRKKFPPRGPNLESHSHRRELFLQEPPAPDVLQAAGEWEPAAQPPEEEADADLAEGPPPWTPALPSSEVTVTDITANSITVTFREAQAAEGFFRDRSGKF
* = called active by the depositor; ! = repeats disagree. Many of the other results were omitted from the sample, so hits are more common in it than they were.

SMILES	CBX7 AlphaScr
COc1ccc(Nc2cc(C(=O)NCCCN(C)Cc3ccccc3)c3ccccc3n2)cc1OC	0.44*
COc1ccc(-c2nc(-c3ccccc3)c(-c3ccc(Cl)cc3)[nH]2)cc1	0.74
Cc1ccc(NC2c3ccccc3C(=O)N2c2ccc(Cl)cn2)cc1F (centres undefined)	1.2
Clc1ccc(-c2csc(Nc3ccc(Oc4ccccc4)cc3)n2)cc1	0.54
O=C(Nc1nc(-c2ccccn2)cs1)c1ccc(Oc2ccccc2)cc1	0.12*
CC1(C)CC(=O)N(CC(=O)NCCCN2CCCC2)c2ccccc2S1	1
CCCCN(CC)S(=O)(=O)c1ccc(C(=O)Nc2ccc(-c3nc4ccccc4[nH]3)cc2)cc1	0.98
O=C(c1n[nH]c(=O)c2ccccc12)N1CCN(c2ccccn2)CC1	1.1
CCC1CCCCN1S(=O)(=O)c1ccc(NC(=O)c2oc3ccccc3c2C)cc1 (centres undefined)	0.93
COc1ccc(-n2ncc3c(NCCO)ncnc32)cc1	0.98
CC(C)CCNC(=O)c1ccc2c(c1)NC(=O)CN2C	1.1
COCc1nnc(NC(=O)c2ccc(S(=O)(=O)N3CCCC(C)C3)cc2)o1 (centres undefined)	0.79
Cc1nnc(NC(=O)c2ccc(S(=O)(=O)N(C)C)cc2)o1	0.012*
Cc1cccc(OCc2nc(C#N)c(NCc3ccc4c(c3)OCO4)o2)c1	0.43*
COc1ccc(C2CC(=O)NC2=O)cc1Br (centres undefined)	1.1
COc1ccc(Nc2cc(C(=O)NCCc3ccc(C)cc3)c3ccccc3n2)cc1	0.86
Nc1nc(-c2ccc(O)c(O)c2)cs1	1.1
COc1ccc(-c2cc(C(F)(F)F)nc(NCc3cccnc3)n2)cc1OC	1
Cc1ccn2c(NC3CCCC3)c(-c3ccncc3)nc2c1	0.98
O=C1CN(C(=O)CCCc2ccccc2)C(c2ccc(F)cc2)c2cc(Br)ccc2N1 (centres undefined)	0.88
COc1ccc(NC2c3ccccc3C(=O)N2Cc2ccccc2Cl)cc1 (centres undefined)	0.82
COc1cc(NC(=O)CCCOc2ccc(Cl)cc2Cl)c2ncccc2c1	0.97
O=C(Nc1ccccc1-c1nc2ccccc2s1)c1cccc(Br)c1	1.2
O=S(=O)(Nc1cccc(-c2cn3ccccc3n2)c1)c1ccc(Br)cc1	1
Cc1cc(C)cc(NC(=O)C2CCN(S(=O)(=O)c3cccnc3)CC2)c1	1
SMILES	CBX7 AlphaScr
NC(=O)c1oc2ccccc2c1NC(=O)c1ccc(S(=O)(=O)N2CCCC2)cc1	1
CCN(CCCNC(=O)c1cn(C)c(=O)c2c1c1ccccc1n2C)c1cccc(C)c1	0.96
Cc1cccc(NC(=O)c2cc3c(s2)-c2ccccc2OC3)n1	1.2
COc1ccc(-c2nnc(NC(=O)c3ccc(S(=O)(=O)N4CCC(C)CC4)cc3)o2)c(OC)c1	0.92
COc1ccc(C(NC(=O)CCc2ccccc2)c2ccc3cccnc3c2O)cc1OC (centres undefined)	0.039*
Cc1ccc(Nc2c(-c3cccc(Br)c3)nc3cc(C)ccn23)cc1	0.79
CCOc1ccc(Nc2nc(-c3ccccc3)c(Oc3ccc(Cl)cc3)s2)cc1	0.65
O=C(NC(c1ccccc1)c1ccccc1)C1CCN(S(=O)(=O)c2cccs2)CC1	1
Cn1c2ccccc2c2c(C(=O)NCc3ccc4c(c3)OCO4)cn(C3CCCC3)c(=O)c21	0.86
O=C(Nc1ccc(-c2csc(Nc3ccccc3F)n2)cc1)c1ccccc1	0.99
Cc1ccccc1OCc1nc(C#N)c(N2CCCCCC2)o1	0.47*
CCN(CCCNC(=O)Cc1cn(C)c2ccccc12)c1ccccc1	0.5*
COc1ccc(-c2ccc(=O)n(CC(=O)Nc3ccc(C)c(C)c3)n2)cc1	0.93
CC1CN(S(=O)(=O)c2ccc(C(=O)Nc3nnc(-c4ccccc4Cl)o3)cc2)CC(C)O1 (centres undefined)	0.041*
Cn1c(C(=O)N2CCc3ccccc32)cc2sc(Cl)cc21	1.1
CCC(C)NC(=O)CC(C(=O)N1CCc2ccccc21)n1ccnc1 (centres undefined)	1
CCOc1ccc2nc(NC(=O)Cn3ncc4c3-c3cc(C)ccc3OC4)sc2c1	0.94

High-throughput results: PubChem BioAssay, Bradner/Qi Labs at DFCI
